# Where a name gives a salt, the structure may show the parent alone. The whole screen tested about 5,800 compounds, of which about 620 (11%) showed activity. The sample as a whole holds a higher share of actives than the screen did. A number with no mark means an inactive call.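 Rule for the calls: active = score above a cut-off or among the top three wells of a plate; in these data no inactive exceeds 0.85.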
# Tested on: primary human hepatic stellate cells (donor 1)
# Experiment: scaled lipid accumulation score (0 = DMSO-like, 1 = nortriptyline-like); higher = stronger HSC inactivation (lipid re-accumulation), active = hit call of the paper
# Conditions: 48 h
# [1] = library stock concentration: 3.33 mM
# [2] = library stock concentration: 10 mM
# [3] = library stock concentration: 80 uM
# [4] = library stock concentration: 400 uM
# [5] = library stock concentration: 2 mM
# [6] = library stock concentration: 1 mM
smiles,measurement,setting,value
O=C1Nc2ccc(Br)cc2/C1=C/c1cc2c([nH]1)CCCC2 [VEGF Receptor 2 Kinase Inhibitor II],scaled lipid accumulation score,[1],0.454
CN(C)S(=O)(=O)c1ccc2c(c1)/C(=C/c1cc3c([nH]1)CCCC3)C(=O)N2 [listing 1 of 3 here],scaled lipid accumulation score,[2],0.958 (active)
CN(C)S(=O)(=O)c1ccc2c(c1)/C(=C/c1cc3c([nH]1)CCCC3)C(=O)N2 [listing 2 of 3 here],scaled lipid accumulation score,[1],0.613
O=C1Nc2ccccc2/C1=C\c1c(Cl)[nH]c2ccccc12,scaled lipid accumulation score,[3],≤ -0.001
same,scaled lipid accumulation score,[4],≤ -0.001
same,scaled lipid accumulation score,[5],≤ -0.001
same,scaled lipid accumulation score,[2],0.116
COc1cc(OC)c(C=C2C(=O)Nc3ccccc32)c(OC)c1,scaled lipid accumulation score,[1],≤ 0
same,scaled lipid accumulation score,[2],≤ 0
CN(C)S(=O)(=O)c1ccc2c(c1)/C(=C/c1cc3c([nH]1)CCCC3)C(=O)N2 [listing 3 of 3 here],scaled lipid accumulation score,[6],0.413 (active)
"CCCCC[C@H](O)CC[C@@H]1[C@@H](CCCCCCC(=O)O)[C@@H](O)C[C@H]1O [13,14-dihydro Prostaglandin F1.alpha.]",scaled lipid accumulation score,[6],≤ 0
NCc1c[nH]c(=S)n1C1CCc2c(F)cc(F)cc2C1 [(R)-Nepicastat HCl],scaled lipid accumulation score,[1],≤ 0
same,scaled lipid accumulation score,[2],0.361
CC(=NNC(=S)N1CCC1)c1ccccn1,scaled lipid accumulation score,[1],0.164
same,scaled lipid accumulation score,[2],0.375
CCCCC1(C2CCCC2)Cc2cc(OCC(=O)O)c(Cl)c(Cl)c2C1=O (stereo in doubt) [R(+)-Butylindazone],scaled lipid accumulation score,[2],0.139
CN(CC(=O)N(Cc1ccc(C2CCCCC2)cc1)c1ccc(C(=O)O)cc1)S(=O)(=O)c1c(F)c(F)c(F)c(F)c1F,scaled lipid accumulation score,[1],≤ -0.009
same,scaled lipid accumulation score,[2],0.483
CCCCC[C@H](O)/C=C/[C@@H]1[C@@H](C/C=C\CCCC(=O)N(C)C)[C@@H](O)C[C@H]1O [Prostaglandin F2.alpha. dimethyl amide],scaled lipid accumulation score,[6],≤ 0
CC(C)NCC(O)c1ccc2ccccc2c1 (stereo not drawn) [Pronethalol hydrochloride],scaled lipid accumulation score,,0.369
same,scaled lipid accumulation score,[2],0.221
CC(C)N(CCC(=O)c1ccc2ccccc2c1)Cc1ccccc1.Cl [listing 1 of 2 here],scaled lipid accumulation score,[2],1.1 (active)
CC(COc1ccccc1)N(CCCl)Cc1ccccc1 (stereo not drawn) [Phenoxybenzamine HCl],scaled lipid accumulation score,[1],≤ 0
same,scaled lipid accumulation score,library stock concentration: 6.6 mM,0.025
same,scaled lipid accumulation score,[2],≤ 0
CC(C)NCC(O)c1ccc2ccccc2c1 (stereo not drawn) [Pronetalol hydrochloride],scaled lipid accumulation score,[2],0.107
CC(C)NCC(O)c1ccc2ccccc2c1 (stereo not drawn) [Pronethalol HCl],scaled lipid accumulation score,library stock concentration: 8.7 mM,0.224
CC(COc1ccccc1)N(CCCl)Cc1ccccc1 (stereo not drawn) [Phenoxybenzamine],scaled lipid accumulation score,library stock concentration: 16.5 mM,≤ -0.012
CC(C)N(CCC(=O)c1ccc2ccccc2c1)Cc1ccccc1.Cl [listing 2 of 2 here],scaled lipid accumulation score,[2],0.966 (active)
CC(COc1ccccc1)N(CCCl)Cc1ccccc1 (stereo not drawn) [Dibenzyline],scaled lipid accumulation score,[2],0.174
CC(COc1ccccc1)N(CCCl)Cc1ccccc1 (stereo not drawn) [Phenoxybenzamine hydrochloride],scaled lipid accumulation score,,0.065
same,scaled lipid accumulation score,library stock concentration: 5.9 mM,≤ 0
C=CC(=O)c1ccc2ccccc2c1,scaled lipid accumulation score,[2],0.015
CC(C)N(CCC(=O)c1ccc2ccccc2c1)Cc1ccccc1,scaled lipid accumulation score,[1],0.613
same,scaled lipid accumulation score,[2],0.619
CCCCCCCCCCCCCCCCOC[C@H](COP(=O)([O-])OCCCCCC[N+](C)(C)C)OC(C)=O [Hexanolamino PAF C-16],scaled lipid accumulation score,[6],≤ 0
Cc1ccc(-n2[nH]c(C)c(N=Nc3cccc(-c4cccc(C(=O)O)c4)c3O)c2=O)cc1C [Eltrombopag],scaled lipid accumulation score,[1],0.081
same,scaled lipid accumulation score,[2],0.077
COc1cccc2cc(-c3nc([C@H]4CC[C@H](C(=O)O)CC4)n4ncnc(N)c34)[nH]c12,scaled lipid accumulation score,[3],≤ 0
same,scaled lipid accumulation score,[4],0.061
same,scaled lipid accumulation score,[5],≤ 0
same,scaled lipid accumulation score,[1],0.043
same,scaled lipid accumulation score,[2],≤ 0
C[C@H]1C[C@@H]2[C@H]([C@@H](O)C[C@@]3(C)[C@H]2CC[C@]3(O)C(=O)COC(=O)CCC(=O)O)[C@@]2(C)C=CC(=O)C=C12 [Methylprednisolone sodium succinate],scaled lipid accumulation score,library stock concentration: 4 mM,0.015
N#CSc1cc(SC#N)c(N)nc1N,scaled lipid accumulation score,[1],0.46
same,scaled lipid accumulation score,[2],0.53
NC(Cn1ccc(=O)c(O)c1)C(=O)O (stereo not drawn) [Mimosine],scaled lipid accumulation score,,≤ 0
same,scaled lipid accumulation score,[2],≤ 0
CCCCC[C@H](O)/C=C/[C@H]1CC[C@H](O)[C@@H]1CCCCCCC(=O)O [11-deoxy Prostaglandin F1.alpha.],scaled lipid accumulation score,[6],≤ 0
"CCCCC(C)(C)[C@H](O)/C=C/[C@H]1CCC(=O)[C@@H]1C/C=C\CCCC(=O)O [11-deoxy-16,16-dimethyl Prostaglandin E2]",scaled lipid accumulation score,[6],0.098
CN1CCN(CC/C=C2/c3ccccc3Sc3ccc(S(=O)(=O)N(C)C)cc32)CC1 [Thiothixene],scaled lipid accumulation score,[2],0.435
Cl.Cl.OCCN1CCN(CC/C=C2/c3ccccc3Sc3ccc(C(F)(F)F)cc32)CC1 [cis-(Z)-Flupenthixol dihydrochloride],scaled lipid accumulation score,[2],1.01 (active)
CN1CCN(CC/C=C2/c3ccccc3Sc3ccc(S(=O)(=O)N(C)C)cc32)CC1,scaled lipid accumulation score,[2],0.722
CN1CCN(CC/C=C2\c3ccccc3Sc3ccc(S(=O)(=O)N(C)C)cc32)CC1 [Thiothixene],scaled lipid accumulation score,library stock concentration: 4.5 mM,0.856 (active)
Cl.OCCN1CCN(CC/C=C2/c3ccccc3Sc3ccc(Cl)cc32)CC1 [Zuclopenthixol hydrochloride],scaled lipid accumulation score,,0.995 (active)
CN1CCN(CCCN2c3ccccc3Sc3ccc(S(=O)(=O)N(C)C)cc32)CC1 [Thioproperazine dimesylate],scaled lipid accumulation score,,0.733
CCCCC[C@H](O)C/C=C1/C(=O)C=C[C@@H]1C/C=C\CCCC(=O)O [D12-Prostaglandin J2],scaled lipid accumulation score,[6],≤ -0.021
CC(=N)NCc1cccc(CN)c1 [1400W dihydrochloride],scaled lipid accumulation score,[2],≤ -0.006
Cc1oc(S(=O)(=O)N2CCCCC2)cc1NC(=O)Nc1ccccc1,scaled lipid accumulation score,[6],≤ 0
Cc1cc(/N=N/c2cc(S(=O)(=O)O)c(C)cc2C)c(N)cc1O [Ischemin],scaled lipid accumulation score,[3],≤ 0
same,scaled lipid accumulation score,[4],≤ 0
same,scaled lipid accumulation score,[5],≤ 0
same,scaled lipid accumulation score,[2],≤ 0

# Source: the supplement of paper PMC9135407
